Screening results as filed in PubChem.
HT1080NT lethal – kills 2HG-producing HT-1080-NT fibrosarcoma cells. HT-1080-NT fibrosarcoma viability, CellTiter-Glo ATP luminescence, 48 h. Potency, µM (doses to about 46.1 µM), inactives show top-dose activity, negative = less viability, actives largely listed as cytotoxic. 360,000 compounds, 1.6% hits;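 further: NT is the 2HG producing partner of a matched IDH1 knockdown line; potency means the concentration at half of the fitted maximal effect; 0% = DMSO-treated cells and -100% = media-only wells without cells; nearly all actives have a fitted effect of over 55% in size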
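Luminescent CellTiter-Glo readout after 48 hours of compound exposure at 37 degrees C defined viability of HT-1080-NT cells. Activity was normalized to DMSO wells and cell-free media wells; concentration-response curves were fitted and assigned curve classes.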
ELG1 repair inh – ELG1-dependent DNA repair inhibition; AID 504467; Potency, µM (highest dose often 46.1 µM), for inactives: at the top dose activity change, negative = inhibition, actives largely listed as inhibitors; HEK293T ELG1-luciferase reporter, luminescence, 16 h; DNA damage induced by 5-fluorouridine; 330,000 compounds, 2.3% hits; further: potency means the concentration at half of the fitted maximal effect; nearly all actives have a fitted effect of over 55% in size
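Overnight (16 hr) co-exposure of 2,000 cells/well to 5-fluorouridine and compound at 37 °C preceded detection. Luciferase was quantified via ONE-Glo luminescence; loss of signal denotes inhibition.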
DT40 TDP1 no CPT – qHTS for Inhibitors of human tyrosyl-DNA phosphodiesterase 1 (TDP1): qHTS in cells in absence of CPT; 420,000 compounds, 15% hits; Potency, µM (top dose mostly 46.2 µM), for inactives: at the top dose activity change, negative = growth inhibition, most hits filed as inhibitors; DT40 Tdp1-/- hTDP1 cells, no CPT, ATP luminescence, 48 h; AID 686978, 2013; further: potency means the concentration at half of the fitted maximal effect; nearly all actives have a fitted effect of over 55% in size
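Luminescent ATP content (CellTiter-Glo) served as the growth readout. Knockout chicken DT40 cells expressing human TDP1 were exposed to compounds without camptothecin for a minimum 48 hr at 37 °C.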
IL-1B inflam inh – blocks inflammasome-driven IL-1 beta release | 360,000 compounds, 4.7% hits | activity change, % at 57.5 µM | AID 743279 | THP-1 LPS/ATP IL-1B secretion, AlphaLISA, 16 h; stronger effect = lower value; in the data active means activity change below about -50%; inconclusive means mostly about -30% to -49%
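THP-1 cells pretreated 1 hr with compounds (up to 57.5 uM final), then stimulated with LPS (250 ng/mL final) plus ATP (1.25 mM final); secreted IL-1B measured by AlphaLISA after 16 hr, decreased signal indicating inhibition.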
HT1080 IDH1KD tx – kills HT-1080 cells with IDH1 knockdown; HT-1080 IDH1 knockdown viability, ATP luminescence, 48 h; Potency, µM (titrated, usually from 46.1 µM), for inactives: top-dose activity, negative = toxicity, most hits filed as cytotoxic; 360,000 compounds, 2% hits; AID 686971;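 further: potency means the concentration at half of the fitted maximal effect; 0% = DMSO wells and -100% = cell-free medium wells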
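Cytotoxicity counter-line: IDH1KD HT-1080, 48 h, CellTiter-Glo. Curves classed by r2, magnitude and activity.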
TDP1 cell CPT – growth inhibition of DT40 Tdp1-/-;hTDP1 cells with camptothecin (screen for TDP1 inhibitors) | 420,000 compounds, 12% hits | chicken DT40 Tdp1-/-;hTDP1 cells + 20 nM CPT, ATP luminescence, 48 h | Potency, µM (top dose mostly 46.2 µM), inactives show at the highest dose activity change, negative = growth inhibition, actives largely listed as inhibitors | AID 686979; further: potency means the concentration at half of the fitted maximal effect; nearly all actives have a fitted effect of over 55% in size
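Cell growth measured by CellTiter-Glo luminescence after a minimum 48 h, 37 C compound exposure with 20 nM CPT in Tdp1-knockout DT40 cells stably expressing hTDP1, seeded 400/well; qHTS titration format.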
Active calls of the source: *; ? = inconclusive; . = no result given. In the library only some 19% were active in any assay of this set; here they are far more common. Unless noted, the call rests on the fitted dose curve; in most records, active means well fitted curve in the direction sought with a large enough effect; inconclusive means small, poorly fitted or top-dose-only effect, or another doubt; inactive means no such curve, though single readings can be large; an effect the other way counts as inactive or inconclusive. Unless noted, on the % scale 0 is the no-effect control and ±100 the full control effect.

SMILES | HT1080NT lethal | ELG1 repair inh | DT40 TDP1 no CPT | IL-1B inflam inh | HT1080 IDH1KD tx | TDP1 cell CPT
O=C(c1ccc2c(c1)N(Cc1cccc(Cl)c1)C(=O)c1ccccc1S2)N1CCOCC1 | . | . | ? | . | . | 18µM*
C/C(=N\NC(=O)C(O)(c1ccccc1)c1ccccc1)c1ccc(C)o1 | -18% | -13% | 18µM* | 7 | -17% | ?
O=C(c1cc(COc2ccc(F)cc2Cl)on1)N1CCSCC1 | 20% | ? | -10% | ? | 6% | -20%
CC(=O)NC(CC(=O)NCCN1C(=O)S/C(=C\c2ccccc2)C1=O)c1ccccc1 (stereo not given) | -1% | -19% | ? | -21 | 3% | 21µM*
N#Cc1ccc(C(S(=O)(=O)Cc2ccccc2)S(=O)(=O)Cc2ccccc2)cc1 | -8% | . | ? | -58* | -9% | ?
CCn1nnc(-c2ccccc2NC(=O)c2cc(OC)c(OC)c(OC)c2)n1 | -13% | 16µM* | 15µM* | 8 | 6% | ?
Cc1ccc(-c2nc(CS(=O)CC(=O)N3CCN(c4ccc(F)cc4)CC3)c(C)o2)cc1 (stereo not given) | -15% | -16% | 15µM* | -27 | 0% | ?
COc1ccc(NC(=O)CSC2=C(C#N)C(c3ccco3)C(C(=O)Nc3nc4ccccc4s3)=C(C)N2)cc1 (stereo not given) | -22% | . | ? | 32 | -18% | ?
Cn1cc(/C=N\NC(=O)C2COc3ccccc3O2)c2ccccc21 (stereo not given) | . | -11% | . | . | . | .
CC(=O)OC/C=C(\C)CC/C=C(\C)CC/C=C(\C)CC/C=C(\C)CC/C=C(\C)CC/C=C(\C)CC/C=C(\C)CC/C=C(\C)CCC=C(C)C | . | . | 14% | . | . | 10%
C#CCOCCOCCOCCNc1nc(N2CCN(C(=O)CCCCCCCCCCNC(=O)[C@H]([C@@H](C)CC)n3cc(CCCCCN)nn3)CC2)nc(N2CCN(C(=O)CCCCCCCCCCNC(=O)[C@H](CCCCN)n3cc(CCCC(=O)O)nn3)CC2)n1 | 9% | 11% | -26% | -88* | -9% | -21%
O=C(OCC(=O)N1CCOCC1)c1cccc(S(=O)(=O)N2CCCc3ccccc32)c1 | 0% | 0% | -6% | 43 | -2% | -29%
CCn1c(CC(=O)Nc2ccc(F)cc2)nnc1SCC(=O)N1CCOCC1 | -3% | 10% | -2% | 3 | 5% | 0%
CC1CCCC(C)N1NC(=O)c1cccc(S(=O)(=O)N2CCc3ccccc32)c1 (stereo not given) | -7% | -10% | ? | -3 | -2% | -29%
CCc1c(C)nc2[nH]nc(-c3ccccc3C)n2c1=O | -5% | 28% | 15µM* | -15 | -10% | ?
Cc1ccc(OCCN2CCC2(C)C(=O)NCc2cccc3ccccc23)cc1 (stereo not given) | ? | . | ? | -11 | ? | ?
COc1cc2c(cc1OC)C(COc1ccc(C(C)C)cc1)NCC2 (stereo not given) | -11% | -23% | 16µM* | -20 | -6% | ?
CCCNC(=O)c1ccc(COc2ccc(C(C)(C)C)cc2)o1 | ? | 0% | 13µM* | -69* | -19% | ?
CCOC(=O)C1CCCN(CCC(C)c2ccccc2)C1 (stereo not given) | ? | 18% | -1% | 20 | -3% | -4%
CCN1C(=O)[C@H]2[C@@H](c3ccc(-c4ccccc4)cc3)N[C@@](CC(C)C)(C(=O)OC)[C@H]2C1=O | 10% | 14% | 18µM* | -2 | 11% | 26µM*
CN(C)CCNC(=O)c1ccccc1 | 0% | 4% | -10% | 15 | 1% | -13%
COc1ccc(Cl)cc1C(=O)NNC(=O)COC(=O)CC(NC(C)=O)c1ccccc1 (stereo not given) | -1% | 0% | -18% | 0 | 8% | 8%
O=C(NCc1ccccc1)C1CCN(c2nc(-c3ccccc3)nc3c2CCC3)CC1 | -6% | ? | 21µM* | -5 | -4% | 18µM*
CC1(C)CC(NC(=O)c2cc(S(=O)(=O)N3CCOCC3)c(Cl)cc2Cl)CC(C)(C)N1 | 1% | 11% | 9% | -12 | -6% | 2%
COc1ccc(C(CNC(=O)COc2ccc(Cl)c(C)c2)N2CCOCC2)cc1 (stereo not given) | . | . | ? | . | . | 21µM*
SMILES | HT1080NT lethal | ELG1 repair inh | DT40 TDP1 no CPT | IL-1B inflam inh | HT1080 IDH1KD tx | TDP1 cell CPT
O=C(Nc1ccc(OC(F)(F)F)cc1)C1CCCN(C(=O)c2ccc(Cl)cc2)C1 (stereo not given) | -25% | ? | 12µM* | -28 | -22% | 16µM*
Cc1ccc2sc(N3CCN(C(=O)CCS(=O)(=O)c4ccc(F)cc4)CC3)nc2c1C | . | . | 2.6µM* | . | . | 4.1µM*
CCCC(=O)NCc1ccncc1 | . | -1% | . | . | . | .
CNC(=S)N1N=C(c2ccc(C)cc2)CC1c1cc(OC)ccc1OC (stereo not given) | ? | -5% | 9.2µM* | 0 | 21µM* | ?
COc1ccc(Cl)cc1N(C(C)C(=O)NC1CCCC1)S(C)(=O)=O (stereo not given) | 0% | 3% | 9% | -6 | -3% | 19%
COc1ccc(C(=O)N/N=C/c2ccccc2C(=O)O)cc1OC | 12% | -2% | -20% | 0 | 14% | -5%
COc1ccc(N2CCN(C(=O)c3ccc(Br)o3)CC2)cc1 | 10% | -1% | -14% | -9 | 19% | -27%
Cc1c(C(=O)Nc2cccc(Cl)c2)c2ccccn2c1CCc1ccncc1 | -19% | ? | 23µM* | -189* | ? | ?
C[C@H](CO)N1C[C@H](C)[C@@H](CN(C)C(=O)Nc2ccc(C(F)(F)F)cc2)Oc2c(NC(=O)NC3CCCCC3)cccc2C1=O | -25% | ? | ? | ? | -22% | -84%
CN1C(=O)[C@H]2[C@@H](c3ccc(C(F)(F)F)cc3)N[C@]3(CCCN(Cc4ccco4)C3=O)[C@H]2C1=O | 3% | . | ? | 2 | 15% | ?
COc1ccc(NC(=O)c2cc(-c3cc(C)cc(F)c3)n[nH]2)cc1OC | -16% | . | ? | ? | ? | 26µM*
O=C(CSc1nccn1Cc1ccccc1)NCc1ccccc1 | 1% | ? | 1% | -4 | 11% | -1%
CCC(=O)Nc1nn(CC(C)C)c2nc3ccc(C)cc3cc12 | 1% | -2% | 1% | -7 | -1% | -20%
O=C(O)c1cccc(S(=O)(=O)Nc2ccc([N+](=O)[O-])cc2O)c1 | -1% | -9% | -15% | 7 | 6% | 1%
Cc1cc(C)c2c(N)c(C(=O)Nc3ncc(C)s3)sc2n1 | ? | ? | 18µM* | -19 | ? | 16µM*
CCC1CCc2nc3sc(C(=O)Nc4cccc(F)c4)c(N)c3cc2C1 (stereo not given) | . | . | 2.1µM* | . | . | 3.3µM*
CNC(=O)c1ccsc1NC(=O)c1sc2ccccc2c1Cl | ? | ? | ? | -1 | -16% | 13µM*
